# Test results reported in PubChem BioAssay.
# Unmarked numbers belong to inactive results. No rule for the calls is given here.
# Target: Pantothenate synthetase (Mycobacterium tuberculosis (strain ATCC 25618 / H37Rv)) (UniProt P9WIL5)
# Experiment: Recombinant Mtb pantothenate synthetase (PanC) inhibitors, coupled enzyme, confirmatory (AID 375);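 also: 0% = full reaction with vehicle and 100% = no enzyme background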
# Conditions: coupled enzyme assay; at 10 µM, hits give high values
# Pantothenate synthetase (Mycobacterium tuberculosis (strain ATCC 25618 / H37Rv)), sequence (P9WIL5 whole entry, looked up): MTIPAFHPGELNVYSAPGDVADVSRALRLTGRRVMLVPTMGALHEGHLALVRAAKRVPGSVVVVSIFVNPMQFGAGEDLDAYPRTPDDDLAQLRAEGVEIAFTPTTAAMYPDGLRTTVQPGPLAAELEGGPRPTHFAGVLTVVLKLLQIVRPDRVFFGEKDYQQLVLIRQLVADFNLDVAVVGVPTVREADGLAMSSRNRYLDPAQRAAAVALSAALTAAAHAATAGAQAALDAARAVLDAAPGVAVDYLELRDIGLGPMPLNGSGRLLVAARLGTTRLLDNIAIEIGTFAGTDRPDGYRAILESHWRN
row,Compound,inhibition [%]
1,CC(=O)OCC(=O)[C@@]1(O)CC[C@H]2[C@@H]3CCC4=CC(=O)C=C[C@]4(C)[C@H]3[C@@H](O)C[C@@]21C,0
2,Cc1nc2ncnn2c(Nc2ccc3c(c2)OCCO3)c1C,3
3,COc1ccc(N2CCN(C(=O)C(OC(C)=O)c3ccccc3)CC2)cc1 (centres undefined),3
4,Cc1cc(C)c2c(n1)nn1c(C3CC3)cc(C(F)(F)F)nc21,5
5,O=C(O)CN1C(=O)CNC1=O,0
6,CCC(c1nnc(SCC(=O)NCC2CCCO2)n1Cc1ccccc1)N(C)C (centres undefined),0
7,COc1cc(C(=O)NCCc2ccc3c(c2)OCCO3)ccc1OCC(=O)N1CCOCC1,2
8,CCOC(=O)C1=C(C)NC(C)=C(C(=O)OCC)C1c1cc(N)ccc1OC(F)F,0
9,Cc1ccc(-c2nn(C)c(=O)c3ccccc23)cc1S(=O)(=O)NCCN1CCOCC1,2
10,Cc1sc(NC(=O)CSc2nc(N)n(CC(=O)c3ccccc3)n2)c(C#N)c1C,4
11,CSc1nnc(-c2cnccn2)n1Cc1ccccc1,0
12,CN1C(C(=O)Nc2ccccn2)=C(O)c2ccccc2S1(=O)=O,9
13,COc1ccc(S(=O)(=O)N2CCN(Cc3ccc(Cl)cc3)CC2)cc1,0
14,CCOc1ccc2[nH]c(=O)c(CN(CCOC)C(=O)N3CCOCC3)cc2c1,8
15,O=C(CN1CCCN(S(=O)(=O)c2ccc(F)cc2)CC1)Nc1ccccc1Br,5
16,CCC(NS(=O)(=O)c1ccc(C)cc1)C(=O)N1CCC2(O)CCCCC2C1 (centres undefined),6
17,c1ccc(CNc2ccc3c(c2)ncn3C2CCCCC2)nc1,0
18,CN(C(=O)COC(=O)C1CCN(S(=O)(=O)c2cccs2)CC1)C1CCS(=O)(=O)C1 (centres undefined),7
19,CN(Cc1cccs1)c1ncnc2sccc12,0
20,CC(=O)NS(=O)(=O)c1ccc(N)cc1,2

row,Compound,inhibition [%]
1,CC(=O)c1c(NCCc2ccccc2)cc(C)oc1=O,0
2,CS(=O)(=O)N1CCCC(C(=O)NCCCN2CCC(Cc3ccccc3)CC2)C1 (centres undefined),0
3,Cc1ccc(S(=O)(=O)CC(=O)N2CCCCCC2)cc1,0
4,Cc1ccc(N2C(=O)c3ccccc3C2Nc2cccnc2)nc1 (centres undefined),1
5,O=C1c2ccccc2C(=O)N1C/C=C/CN1C(=O)c2ccccc2C1=O,0
6,Clc1ccc(SCCCCn2ccnc2)cc1,8
7,O=C(CSc1ncnc2ccccc12)NCCCO,0
8,C#CCSc1nc(-c2cccs2)ccc1C#N,0
9,Cn1cnnc1Sc1nc2c(c(=O)n(C)c(=O)n2C)n1C,0
10,O=C(c1ccc(-c2ccccc2)cc1)N1CCC(C(=O)N2CCCC2)CC1,0
11,CCOc1ccccc1NC(=O)CCN1CCN(S(=O)(=O)c2ccc(Br)cc2)CC1,0
12,CC1Cc2nc(SCC(=O)N3CCCc4ccccc43)n(C)c(=O)c2S1 (centres undefined),1
13,O=C(NCc1ccc2c(c1)OCO2)c1cccc2c1C(=O)N(C1CCCCC1)C2,5
14,O=C(c1ccc(Cl)s1)N1CCN(c2nc3ccccc3s2)CC1,6
15,COc1ccc(S(=O)(=O)N2CCSC2c2ccccc2)cc1 (centres undefined),1
16,COc1ccc(-c2nn(-c3ccccc3)cc2/C=N/n2cnnc2)cc1OC,9
17,COC(=O)COc1nc(C)c(Br)c(OC)n1,0
18,CCOCCCNC(=O)Cn1cc2c(n1)CCCCC2,2
19,CC(CCc1ccccc1)NC(=O)c1ccc(Br)o1 (centres undefined),0
